# Experimental data published in ChEMBL document CHEMBL4513147, “CO-ADD screening of Armstrong State University (GA, USA) compounds”.
# Hit rate of the full screen: of about 21,000 compounds, fewer than 10 showed an effect of 50% or more. A selection follows. Potency and affinity values are given separately.
# Tested on: Acinetobacter baumannii
# Details: Concentration 32 ug.mL-1; ASSAY_TEST Inhibition of Bacterial Growth; detection method Absorption (OD600); MEDIA CAMHB; plate type 384well; NBS; CORNING #3640; time 18 hr
row,SMILES,Inhibition
1,COc1ccc2c(c1)CCC(=Cc1cccnc1Br)C2=O,-2.26%
